Among the data in PubChem BioAssay are activation and outcome values, retold here.

Test [1] deals with TRPC4 beta (transient receptor potential cation channel C4), mouse. The experiment in a line: TRPC4 cation channel opening, retest – cell-based, Fluo4 calcium, HEK293 TRPC4beta/mu-opioid, duplicates, 10 µM, confirmation (AID 2426;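 active = fluorescence ratio normalized to control raised more than 50% in primary screen plus both repeat runs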;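 note: percent rise of integrated ratio over buffer wells lacking compound which define 0%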). The note with it: Fluo4 calcium fluorescence, at 10 µM; active compounds read high.
For test [2], the system named is transient receptor potential cation channel C4 beta (TRPC4), mouse. The test is described as follows: TRPC4 cation channel opening, second retest – cell-based, second round, Fluo4, HEK293 TRPC4beta/mu-opioid, 1 µM, confirmation (AID 2461;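 active = primary screen active and over 50% activation in each of two duplicate runs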;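 for activation: 0% = wells without test compound as baseline of integrated fluorescence ratio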). The note with it: Fluo4 calcium fluorescence, at 1 µM; active compounds read high.
Test [3] concerns TRPC4 (transient receptor potential cation channel C4 beta), mouse. The test is described as follows: potentiation of DAMGO EC20 TRPC4 response – cell-based, second round, Fluo-4, HEK293 TRPC4beta/mu-opioid, 1 µM, confirmation (AID 2554;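 active = primary screen hit whose fluorescence ratio, in both repeats, exceeds the weak agonist control mean by 3 SD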). The note with it: DAMGO EC20, Fluo-4 calcium flux, at 1 µM; active compounds read high. (In general: A change in cytosolic calcium serves as a functional read-out for many receptors and channels.)

Test [4] relates to TRPC4 beta (transient receptor potential cation channel C4), mouse. The test is described as follows: potentiation of DAMGO EC20 TRPC4 response – cell-based, Fluo-4, HEK293 TRPC4beta/mu-opioid, confirmation (AID 2555;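 active = primary screen hit whose calcium fluorescence ratio, in both repeats, exceeds the weak agonist control mean by 3 SD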). The following applies: DAMGO EC20, Fluo-4 calcium flux, at 10 µM; active compounds read high.
In test [5] the target is Short transient receptor potential channel 4 (Mus musculus) (UniProt Q9QUQ5). The experiment in a line: blockers of DAMGO-evoked TRPC4 calcium flux – cell-based, Fluo4, HEK293 TRPC4beta/mu-opioid, confirmation (AID 2636;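 active = calcium signal cut by more than 3 SD below the full-agonist control yet still positive, in both repeats and the earlier primary screen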). The following applies: at 10 µM; active compounds read high.
Sequence of Short transient receptor potential channel 4 (Mus musculus) (Q9QUQ5 whole entry, looked up): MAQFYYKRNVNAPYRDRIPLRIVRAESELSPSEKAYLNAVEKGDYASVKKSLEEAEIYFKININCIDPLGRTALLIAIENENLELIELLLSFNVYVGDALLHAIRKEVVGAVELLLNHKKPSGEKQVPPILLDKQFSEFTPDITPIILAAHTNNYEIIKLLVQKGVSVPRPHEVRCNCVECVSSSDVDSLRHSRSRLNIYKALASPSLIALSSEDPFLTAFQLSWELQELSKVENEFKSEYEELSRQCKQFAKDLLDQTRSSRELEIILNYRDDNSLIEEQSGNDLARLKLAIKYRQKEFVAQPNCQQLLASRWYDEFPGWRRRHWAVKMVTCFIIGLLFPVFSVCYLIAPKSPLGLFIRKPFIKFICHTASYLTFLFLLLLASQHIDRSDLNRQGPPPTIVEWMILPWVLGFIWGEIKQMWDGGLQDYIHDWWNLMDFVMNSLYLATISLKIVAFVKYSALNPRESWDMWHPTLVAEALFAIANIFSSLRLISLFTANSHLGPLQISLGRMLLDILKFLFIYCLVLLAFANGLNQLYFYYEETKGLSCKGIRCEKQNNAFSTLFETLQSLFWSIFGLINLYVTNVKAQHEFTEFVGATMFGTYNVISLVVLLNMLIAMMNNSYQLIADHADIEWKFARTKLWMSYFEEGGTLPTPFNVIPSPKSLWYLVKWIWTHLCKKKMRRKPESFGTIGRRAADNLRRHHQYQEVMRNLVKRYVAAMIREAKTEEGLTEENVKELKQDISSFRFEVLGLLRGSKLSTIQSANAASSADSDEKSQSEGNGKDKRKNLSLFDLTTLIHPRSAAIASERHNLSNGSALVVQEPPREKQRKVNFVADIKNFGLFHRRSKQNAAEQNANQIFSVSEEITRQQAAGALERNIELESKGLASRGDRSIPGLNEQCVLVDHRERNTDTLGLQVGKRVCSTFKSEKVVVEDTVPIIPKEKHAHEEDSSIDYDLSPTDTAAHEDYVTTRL
Test [6] has the same target. The test is described as follows: blockers of DAMGO-evoked TRPC4 calcium flux – cell-based, second round, Fluo4, HEK293 TRPC4beta/mu-opioid, 1 µM, confirmation (AID 2637;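 active = calcium signal ratio cut to more than 3 SD under the fully stimulated control mean yet still positive, in both repeats and the primary screen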). The following applies: at 1 µM; active compounds read high.
The target is the same in test [7]. The test is described as follows: potentiation of DAMGO-evoked TRPC4 calcium signal – cell-based, HEK293 TRPC4/mu-opioid, Fluo-4 calcium, EC20 DAMGO, dose response (AID 434941;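 active = earlier screen potentiator hit that boosts the TRPC4 ion channel at some dose, with a dose response; inactive = no potentiation, no dose response, or not a prior hit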;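 note: calcium entry triggered by an EC20 dose of DAMGO at the co-expressed mu-opioid receptor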).
Test [8] shares this target. The experiment in a line: block of DAMGO-driven TRPC4 calcium entry – cell-based, HEK293 TRPC4/mu-opioid, Fluo-4 calcium, dose response (AID 434942;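 active = primary screen inhibitor hit that blocks the TRPC4 channel at some tested dose, yielding a dose curve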).
Test [9] concerns the target Short transient receptor potential channel 6 (Mus musculus) (UniProt Q61143). The test is described as follows: TRPC6 blockade by TRPC4 inhibitor hits – cell-based, HEK293, membrane potential dye, duplicate, selectivity assay for TRPC4 inhibitor project, confirmation (AID 434948;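 active = active in primary screen and both duplicates, each dropping signal beyond three positive-control SD with fluorescence still positive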). The note with it: HEK293 TRPC6, membrane potential dye fluorescence, at 10 µM; inhibition: active compounds read high, stimulated with maximal-effect acetylcholine unless noted; outcome: stimulated with maximal-effect acetylcholine unless noted.

For test [10] the target is unchanged. The test is described as follows: TRPC6 opening by TRPC4 activator hits – cell-based, HEK293, membrane potential dye, duplicate, selectivity assay for TRPC4 activator project, confirmation (AID 434950;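 active = membrane potential signal rise above negative control mean plus 3 SD in both duplicates, also active in the earlier TRPC4 screen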;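 for activation: 0% = buffer only wells and 100% = acetylcholine maximal-effect wells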). The following applies: HEK293 TRPC6, membrane potential fluorescence, at 10 µM; activation: active compounds read high; outcome: activation.
Test [11] has the same target. The test is described as follows: positive modulators of mouse TRPC6 channel – HEK293 cells, membrane potential dye, duplicate, selectivity assay for TRPC4 potentiator project, confirmation (AID 434952). The note with it: HEK293 TRPC6, membrane potential dye fluorescence, at 10 µM; maximal acetylcholine added after compound unless noted.
The target of test [12] is Short transient receptor potential channel 4 (Mus musculus) (UniProt Q9QUQ5). The experiment in a line: calcium flux activators in TRPC4/5HT1a cells, counter-screen for TRPC4 activator project, cell-based, second counter screen, HEK293 TRPC4/5HT1a, Fluo-4 (AID 434977;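 active = calcium signal rise above buffer-control mean plus 5 SD in both duplicates, and also a hit in the primary screen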;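 for activation: plate controls were assay buffer for no effect and maximal serotonin response for full effect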). The following applies: Fluo-4 calcium flux, at 10 µM; active compounds read high.
Test [13] in a line: serotonin-gated TRPC4 signal block – cell-based, second counter screen, HEK293 TRPC4/5HT1a, Fluo-4, counter-screen for TRPC4 inhibitor project, confirmation (AID 434978;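 active = primary screen active whose calcium signal fell more than 3 SD beyond the full-serotonin control mean in both duplicate plates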;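 note: serotonin given first at submaximal then at maximal dose after compound preincubation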). The note with it: Fluo-4 calcium flux, at 10 µM; inhibition: active compounds read high, serotonin added to trigger calcium flux unless noted; outcome: serotonin added to trigger calcium flux unless noted. Background: Counterscreens check selectivity or assay interference.

The subject of test [14] is TRPC4 (mouse), co-expressed with 5HT1a in HEK293. The test is described as follows: enhancement of serotonin-evoked TRPC4 response – cell-based, second counter screen, HEK293 TRPC4/5HT1a, Fluo-4, counter-screen for TRPC4 potentiator project, confirmation (AID 434979;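 active = signal rise over 3 SD above mean of control wells given weak agonist, in both repeats and first screen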). The note with it: Fluo-4 calcium flux, at 10 µM; outcome: serotonin added at its EC20 dose unless noted; potentiation: active compounds read high, serotonin added at its EC20 dose unless noted.

A short description of test [15]: nonspecific calcium rise without TRPC4 – cell-based, HEK293 mu-opioid receptor line, counter-screen for TRPC4 activator project, confirmation (AID 449723;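 active = hit in primary screen, with calcium signal over 5 SD above buffer well mean in both duplicates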;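 note: counter screen cells carry the mu-opioid receptor alone and lack TRPC4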). The note with it: HEK293 mu-opioid cells, Fluo-4 calcium fluorescence, at 10 µM; active compounds read high.
Test [16] can be described thus: nonspecific potentiation of DAMGO calcium response – cell-based, HEK293 mu-opioid receptor line, counter-screen for TRPC4 allosteric potentiator project, confirmation (AID 449724;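 active = calcium signal rise more than 3 SD above the low-dose agonist control mean, in both duplicate plates and the primary screen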;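 note: HEK293 cells carrying mu-opioid receptor only with no TRPC4 channel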). The following applies: HEK293 mu-opioid receptor cells, Fluo-4 calcium flux, at 10 µM; compound added before EC20 DAMGO stimulus unless noted.

For some assays here: Results with a measured potency or affinity are listed apart. Active and inactive are the calls of the source.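 Rule for the calls, unless noted: active = compound raising the membrane signal above positive-control mean plus 3 SD in both repeats, and a primary screen hit; inactive = the rest.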

Sequence of Short transient receptor potential channel 6 (Mus musculus) (Q61143 whole entry, looked up): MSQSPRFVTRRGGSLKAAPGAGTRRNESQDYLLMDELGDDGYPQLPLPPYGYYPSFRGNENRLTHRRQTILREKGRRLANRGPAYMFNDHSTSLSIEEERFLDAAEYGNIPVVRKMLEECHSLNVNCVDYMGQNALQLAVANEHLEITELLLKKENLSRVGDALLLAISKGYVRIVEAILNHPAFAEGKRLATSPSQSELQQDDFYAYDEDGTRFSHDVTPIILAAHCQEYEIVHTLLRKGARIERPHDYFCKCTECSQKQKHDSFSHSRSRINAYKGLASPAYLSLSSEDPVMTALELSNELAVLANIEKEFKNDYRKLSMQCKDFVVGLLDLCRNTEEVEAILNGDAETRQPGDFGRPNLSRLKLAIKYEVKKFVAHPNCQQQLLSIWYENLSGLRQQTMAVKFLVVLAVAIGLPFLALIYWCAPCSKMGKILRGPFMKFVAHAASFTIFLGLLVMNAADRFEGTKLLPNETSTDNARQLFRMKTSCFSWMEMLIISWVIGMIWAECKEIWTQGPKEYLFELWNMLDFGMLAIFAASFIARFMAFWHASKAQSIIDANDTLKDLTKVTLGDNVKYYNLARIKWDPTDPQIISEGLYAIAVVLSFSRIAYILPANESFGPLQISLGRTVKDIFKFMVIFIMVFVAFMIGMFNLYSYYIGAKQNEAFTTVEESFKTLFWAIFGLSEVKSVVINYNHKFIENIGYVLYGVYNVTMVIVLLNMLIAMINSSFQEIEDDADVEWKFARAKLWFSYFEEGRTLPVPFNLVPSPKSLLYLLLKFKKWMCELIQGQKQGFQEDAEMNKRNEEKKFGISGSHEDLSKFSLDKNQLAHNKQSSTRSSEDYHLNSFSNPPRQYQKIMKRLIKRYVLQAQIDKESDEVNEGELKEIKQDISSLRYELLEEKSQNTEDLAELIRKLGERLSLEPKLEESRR

Regarding `Cc1ccc(Cl)cc1N1CCN(CCN)CC1`, the activation was 131% (active) in test [1], 119% (active) in test [2] and 53.8% (active) in test [12]. The result in test [3], in test [4], in test [5], in [6], in test [7] and in test [8] was inactive. In addition, the outcome in [9], in test [10], in test [11], in test [13], in test [14] and in [15] was inactive. Also, in [16], the result was inactive.
Take `CNCCc1nc(N)n[nH]1`: the activation in test [1] was 160% (active); in test [2], 172% (active); in test [12], 146% (active). The outcome in test [3], in test [4], in [5], in test [6], in [7] and in test [8] was inactive. The result in test [9], in test [10], in [11], in test [13], in test [14] and in test [15] was inactive. The result in [16] was inactive.
Regarding `COc1ccc2c(c1O)C13CCN(C)C(C2)C1CCC(=O)C3` (stereo not drawn), the values for the activation in [1], in test [2] and in test [10] were 82% (active), 96% (active) and 27.5% (active), respectively. Also, the outcome in [3], in test [4], in test [5], in test [6], in test [7] and in test [8] was inactive. Besides, the outcome in [12] and in [15] was inactive. In addition, the outcome in test [9], in [11], in [13], in test [14] and in test [16] was “inactive [setting not given]” in each case.
In the case of `O=C(CCCc1ccccc1)NCCc1cnc[nH]1`, the activation in test [1] was 137% (active); in test [12] it was 35.3% (active). Moreover, the result in test [2], in test [3], in [4], in [5], in test [6] and in test [7] was inactive. For the same molecule, the outcome in test [8], in [9], in [10], in test [11], in test [13] and in [14] was inactive. In addition, the result in test [15] and in test [16] was inactive.
As to `Cc1ccc(-n2cc(CNC(C)Cc3cnccn3)c(-c3cccc(C)c3)n2)cc1` (stereo not drawn), the activation in [1] is 146% (active); in test [10] it was 42.5% (active). Moreover, the result in [2], in [3], in test [4], in test [5], in test [6] and in test [7] was inactive. The result in [8], in [9], in test [11], in [12], in test [13] and in test [14] was inactive. Moreover, the result in test [15] and in [16] was inactive.
As for `CCOC(=O)C1(c2ccccc2)CCN(CCC(=O)Nc2ccccc2OC)CC1`, the activation in [1] was 70% (active); in [10] it was 62% (active). Further, the result in test [2], in test [3], in test [4], in test [5], in test [6] and in [7] was inactive. Also, the result in [8], in test [12] and in test [15] was inactive. The outcome in test [9], in test [11], in test [13], in test [14] and in test [16] was “inactive [setting not given]” in each case.
`CC1(C)CC(CCNCc2ccc3c(c2)OCO3)(Cc2ccccc2)CCO1` (stereo not drawn): the activation in [1] was 169% (active); in test [10], 70% (active); in test [12], 5.46% (active). The result in [2], in test [3], in test [4], in test [5], in test [6] and in [7] was inactive. The outcome in [8], in test [9], in [11], in test [13], in test [14] and in [15] was inactive. Moreover, the result in test [16] was inactive.
With `CN(C)C=C1C(=O)N(C2CCCCC2)C(=O)N(C2CCCCC2)C1=O`, the activation is 83% (active) in [1], 124% (active) in [12] and 39.4% (active) in test [15]. The outcome in [2], in test [3], in test [4], in test [5], in [6] and in test [7] was inactive. Also, the result in test [8] and in test [10] was inactive. Besides, the outcome in [9], in test [11], in test [13], in [14] and in test [16] was “inactive [setting not given]” in each case.
